Screening data from PubChem.
AMA1-RON2 inh: inhibitors of Plasmodium falciparum AMA1-RON2 interaction | AlphaScreen AMA1-biotinylated RON2 peptide binding | Potency, µM (highest dose often 58.2 µM), usual class: inhibitors | 360,000 tested, 0.2% active; further: nearly all actives have a fitted effect of over 45% in size
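AMA1 (3D7) with his tag at 25 nM final met compounds first, then biotinylated RON2 peptide at 25 nM; detection used donor plus acceptor beads, 10 µg/mL apiece, read by AlphaScreen after 30 min at room temperature.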
FBPA Giardia inh: Giardia lamblia aldolase inhibition. A8B2U2. purified Giardia FBPA. Potency, µM (doses to about 59.6 µM), usual class: inhibitors. 290,000 tested, 0.71% active. AID 2451; further: nearly all actives have a fitted effect of over 55% in size
Target sequence (A8B2U2 whole entry, looked up): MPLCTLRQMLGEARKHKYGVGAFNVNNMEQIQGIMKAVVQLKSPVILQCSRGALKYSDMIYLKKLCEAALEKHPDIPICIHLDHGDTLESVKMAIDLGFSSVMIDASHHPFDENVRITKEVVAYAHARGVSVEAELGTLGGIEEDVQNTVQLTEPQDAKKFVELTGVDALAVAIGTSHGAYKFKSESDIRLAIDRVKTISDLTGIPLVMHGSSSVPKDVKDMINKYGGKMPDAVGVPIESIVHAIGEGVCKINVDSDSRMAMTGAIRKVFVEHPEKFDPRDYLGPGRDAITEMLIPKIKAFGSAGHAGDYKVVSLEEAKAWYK
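40 nM FBPA preincubated 10 min at RT with compound (up to 57.5 uM final), then substrate plus GAPDH/TPI/NAD/arsenate coupling and diaphorase/resazurin added. Fluorescence read after 20 min at RT, 525/598 nm.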
LmPK inh: LmPK (Leishmania mexicana) enzyme inhibition. Q27686. Potency, µM (doses to about 57.5 µM), usual class: inhibitors. purified LmPK, Kinase-Glo ATP luminescence, 1 h. 290,000 tested, 0.37% active
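In 50 mM imidazole pH 7.2 with 7 mM MgCl2, LmPK (0.1 nM) turned over PEP (0.5 mM) and ADP (0.1 mM) for 1 h at room temperature. Luciferase read-out of ATP.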
TbPYK inhibitor: blocks Trypanosoma brucei pyruvate kinase; 410,000 tested, 0.12% active; AID 624173; Q57TT1; Potency, µM (doses to about 76.8 µM), hits mostly inhibitors; TbPYK enzyme, Kinase-Glo Plus ATP luminescence, 45 min; further: nearly all actives have a fitted effect of over 50% in size
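Readout: single end-point luminescence (Kinase-Glo Plus, 10 min). Reaction conditions were TbPYK/substrate plus 130 uM ADP, 45 min at RT, pH 7.2 TEA buffer. No-enzyme wells served as controls, and data were normalized before concentration-response fitting.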
NS1 inh: blocks influenza NS1 protein function; Potency, µM (doses to about 46.1 µM); 270,000 tested, 0.4% active; calls by dose curve; further: actives are rising curves; nearly all actives have a fitted effect of over 50% in size
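OD600 was taken as the measure of yeast growth restored by compound in an NS1-expressing S. cerevisiae strain. Cells had been washed out of glucose medium and diluted 1:100 into galactose -URA medium, pH 6.0.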
A number is an active result; i = inactive; ? = inconclusive; nt = not tested or not shown; [ ] = remark or other dose. The list is not random: actives were taken first. Their share in the collection is about 1.2%. Unless noted, the call rests on the fitted dose curve; in most records, active means well fitted curve in the direction sought with a large enough effect; inconclusive means small, poorly fitted or top-dose-only effect, or another doubt; inactive means no such curve, though single readings can be large; an effect the other way counts as inactive or inconclusive.

SMILES | AMA1-RON2 inh | FBPA Giardia inh | LmPK inh | TbPYK inhibitor | NS1 inh
N=C(N)SCCc1ccccn1 | nt | nt | nt | nt | i
S=c1[nH]nc(CCc2ccccc2)n1-c1ccc(Cl)cc1 | i | i | ? | ? | i
CS(=O)(=O)c1ccc2nc(NC(=O)c3cccs3)sc2c1 | i | i | 15.8µM | i | i
Cc1cccc(-c2cc3c(nn2)-c2ccccc2C3=O)c1 | i | i | 7.08µM | i | i
Nc1nc(Nc2ccccc2)nc2ccccc12 | i | i | 15.8µM | i | i
Cc1cccc(-n2c(-c3ccco3)n[nH]c2=S)c1 | i | i | 17.8µM | ? | i
CC1=C(O)C(=O)C=C2C1=CC=C1C2(C)CCC2(C)C3CC(C)(C(=O)O)CCC3(C)CCC12C (stereo unspecified) | ? | nt | nt | 35µM | nt
Cc1ccccc1-n1c(-c2csc3ccccc23)n[nH]c1=S | i | i | 14.1µM | ? | i
CCn1c(CCc2ccccc2)n[nH]c1=S | i | i | i | ? | i
CCCn1c(C)nc2c(NC(C)CN(C)C)nc(C)nc21 (stereo unspecified) | nt | i | nt | nt | nt
O=NN(CCCl)C(=O)NC1CCCCC1 | nt | nt | nt | i | nt
CCCCC(=O)Nc1nnn(CCC)n1 | i | i | i | i | i
CCN1CCCc2cc(CN(CCN3CCOCC3)C(=S)Nc3cccc(C)c3)ccc21 | 14.1µM | i | i | i | nt
CC1CCN(C(=S)NC(=O)c2cccc([N+](=O)[O-])c2)CC1 | i | nt | i | i | i
CC(C)(C)c1cc(=O)n(-c2ccccc2)[nH]1 | i | 0.629µM | i | i | i
COc1ccc(NS(=O)(=O)c2ccc(N3CCCC3)c(NC(=S)Nc3cccc(C)c3C)c2)cc1 | i | i | i | ? | i
CSc1ccc(N=Nc2c(C)[nH]n(C)c2=O)cc1 | 14.1µM | i | i | i | i
COc1ccc(NC(=O)CN2C(=O)CSc3ccc(S(=O)(=O)N(C)C)cc32)cc1Cl | nt | nt | nt | i | nt
Cn1c(=O)c2[nH]cnc2n(C)c1=O.[CH2-][C@H](Cc1cccc2cc(C(=O)O)c(=O)oc12)OC.[Hg].[OH-] | nt | nt | nt | nt | i
Cc1nc2scc(-c3ccccc3)c2c(=O)n1N=C1C=CC(=O)C=C1 | i | i | i | 4µM | i
Cc1cccc(/C(N)=N/OC(=O)c2cccs2)c1 | i | i | 12.6µM | ? | i
N=C(N)c1ccc(N=Nc2c(O)ccc3c2[nH]c2ccccc23)cc1 | 25µM | nt | nt | i | i
COc1ccccc1N1CCN(/N=C/C=C\c2ccccc2[N+](=O)[O-])CC1 | 20µM | i | i | i | nt
NC(N)=NCCC[C@H](NC(=O)[C@H](Cc1ccccc1)NC(=O)[C@@H]1CCCN1C(=O)[C@H](CO)NC(=O)[C@H](Cc1ccccc1)NC(=O)CNC(=O)[C@@H]1CCCN1C(=O)[C@@H]1CCCN1C(=O)[C@@H](N)CCCN=C(N)N)C(=O)O | nt | i | nt | nt | nt
NC(N)=NNC(=O)C(=O)O | nt | nt | nt | nt | i
SMILES | AMA1-RON2 inh | FBPA Giardia inh | LmPK inh | TbPYK inhibitor | NS1 inh
CCOC(=O)c1noc2ncnc(N3CCN(c4cccc(C(F)(F)F)c4)CC3)c12 | nt | nt | nt | i | nt
Cc1occc1C(=O)Nc1ccc2c(c1)OCO2 | i | i | 14.1µM | i | i
CC1CC2C3CCC4=CC(=O)C=CC4(C)[C@@]3(F)C(O)CC2(C)[C@@]1(O)C(=O)CCl (stereo partly specified) | nt | nt | nt | i | nt
C/C(=N\NC(=O)c1n[nH]c2c1CCC2)c1cccs1 | i | i | 11.2µM | i | i
CCCCS(=O)(=O)c1sc2nc3c(cc2c1N)CCCC3 | 6µM | i | i | i | i
CCC(C)Nc1c([N+](=O)[O-])cc(C)cc1[N+](=O)[O-] (stereo unspecified) | 16µM | i | i | i | i
COc1ccccc1N1CCN(CCCNC(=O)c2nnc(Cc3c(F)cccc3Cl)o2)CC1 | nt | nt | nt | i | nt
Nc1nc(Nc2ccc(Cl)cc2)nc2ccccc12 | i | i | 17.8µM | i | i
COc1cc2c(C#N)c(N3CCCCC3)nc(N)c2c(N)n1 | i | 2.2µM | i | i | i
COc1ccc(-c2nc(-c3ccccc3)c(NC(C)C)o2)cc1 | nt | i | nt | nt | nt
Clc1nssc1=Nc1ccc(Br)cc1 | i | ? | i | ? | nt
C/C(Cn1nnc([N+](=O)[O-])n1)=N\NC(=O)c1ccc(O)cc1O | i[2.32 µM] | ? | i | i | ?
Cc1cnc(NC(=O)c2cc(S(=O)(=O)N(C)C)ccc2N2CCCC2)s1 | i | nt | nt | i | nt
S=c1[nH]nc(CCc2ccccc2)n1-c1ccccc1 | i | i | 3.5µM | ? | i
O=C(CCn1c(=O)c2cccn2c2ccc(F)cc21)NCc1ccccc1F | nt | nt | nt | i | nt
Cc1nc2c(O)cccc2cc1CO | i | 19.9µM | i | i | i
Cc1ccccc1NC(=S)NNC(=O)c1cccnc1 | i | i | 17.8µM | 4.47µM | i
COc1cccc(CC(=O)Nc2cccc3ccccc23)c1 | i | i | i | i | i
Cc1nnc(N2CCC(C(=O)NCCc3ccccc3Cl)CC2)c2nn(-c3ccccc3)c(C)c12 | nt | nt | nt | i | nt
O=C(c1cnccn1)N1CCC[C@@]2(CCN(Cc3ccccc3)C2)C1 | nt | i | nt | i | nt
O=C(N/N=C/c1cccs1)c1n[nH]c2c1CCCC2 | i | i | 14.1µM | i | i
Cn1cc(Cl)c(C(=O)Nc2nccs2)n1 | i | nt | i | i | i
CCN(CC)c1ccc(NC(=O)c2cnn3c(C(F)F)cc(-c4ccccc4)nc23)cc1 | nt | nt | nt | i | nt
Cc1cccc(/C(N)=N/OC(=O)c2ccc(F)cc2)c1 | i | i | 4.47µM | ? | i
CCCCn1c(-c2sccc2C)n[nH]c1=S | i | i | 31.6µM | ? | i
SMILES | AMA1-RON2 inh | FBPA Giardia inh | LmPK inh | TbPYK inhibitor | NS1 inh
NC(=O)NC(=O)CC1S/C(=N/N=C/c2ccccc2)NC1=O (stereo unspecified) | i | i | i | i | i
Cc1ccc(C(=O)N/C(=C\c2ccc(-c3ccccc3[N+](=O)[O-])o2)C(=O)NCCN(C)C)cc1 | i | 5µM | i | i | i
Cc1cc2oc3c(c(=O)c2cc1C)C1(C(=O)N(C)c2ccccc21)N(CCO)C3=O (stereo unspecified) | nt | nt | nt | i | nt
Cc1ccccc1-n1c(-c2csc(C)c2C)n[nH]c1=S | i | i | 7.94µM | ? | i
CCOc1ccc2nc(/N=C/c3c(C)[nH]n(-c4ccc(C)cc4)c3=O)sc2c1 | i | i | 14.1µM | i | i
Cc1ccc(N2CCOCC2)c2c1C(=O)c1ccccc1C2=O | 14µM | i | i | i | nt
COC(=O)C1=C(C)N(CC2CC2)C(=O)N[C@H]1CCc1ccccc1 | nt | i | nt | nt | nt
CC(=O)Nc1ccc2ccccc2c1 | i | i | i | i | i
CCCCn1c(-c2c(Cl)c(C)nn2C)n[nH]c1=S | i | i | i | 10µM | nt
